PubChem BioAssay (EPA / NIEHS)
Activity calls are given as the source filed them. The calls were made as follows: active = hit-call score of the fitted dose curve at least 0.9, where 1 is the maximum; inactive = score below 0.9.

Read-out: Tissue plasminogen activator (tPA), PLAT (gene 5327)
Experiment: BSK_BE3C_tPA: BioMAP Diversity Plus: BE3C Assay for Tissue plasminogen activator (tPA) Biomarker Activity (AID 2283041);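 as to outcome: tPA level quantified by ELISA one day after compound addition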
Details: primary human bronchial epithelial cells; actives raise or lower the signal
Outline: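 tPA measured by ELISA 24 h after dosing human primary bronchial epithelial cells (BE3C system). Changes in either direction were fitted against DMSO. Parallel cultures were stained with SRB to flag overt cytotoxicity.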

Row | Compound | AC50 | outcome
1 | O=C(N[C@@H](c1ccccc1)[C@@H]1CCCCN1)c1cccc(C(F)(F)F)c1Cl | 24 µM (active) | 
2 | COc1ccc(OC(F)(F)F)cc1CN[C@H]1CCCN[C@H]1c1ccccc1 |  | inactive
3 | CCCCCCCCCCCCCCCCO |  | inactive
4 | CC1=C(C)S(=O)(=O)CCS1(=O)=O |  | inactive
5 | O=C(O)c1cccnc1 |  | inactive
6 | CC(=O)OCC(COC(C)=O)OC(C)=O |  | inactive
7 | CC(=O)O |  | inactive
8 | Oc1ccc(O)cc1 |  | inactive
9 | O=C1CCCCC1 |  | inactive
10 | C/C=C/C=C/C(=O)O |  | inactive
11 | CCCCC(CC)COP(=O)(OCC(CC)CCCC)OCC(CC)CCCC (configuration not stated) |  | inactive
12 | CC(=O)S[C@H](C(=O)N[C@H]1Cc2ccccc2[C@H]2CCC[C@@H](C(=O)O)N2C1=O)C(C)C |  | inactive
13 | CN(C)C(=O)NC1(c2ccccc2)CCN(CCC[C@]2(c3ccc(Cl)c(Cl)c3)CCCN(C(=O)c3ccccc3)C2)CC1 |  | inactive
14 | CCCCCCCCCC[N+](C)(C)[O-] |  | inactive
15 | CC(C)c1cccc(C(C)C)c1NC(=O)NS(=O)(=O)c1cc(C(C)(C)O)co1 |  | inactive
16 | OCC(O)CO |  | inactive
17 | Nc1nc(Cl)nc2c1ncn2[C@H]1C[C@H](O)[C@@H](CO)O1 |  | inactive
18 | CCCCCCCC(=O)OC |  | inactive
19 | N[C@@H](Cc1c[nH]c2ccccc12)C(=O)O |  | inactive
20 | CCCC(=O)O |  | inactive
21 | Cc1cn([C@H]2C=C[C@@H](CO)O2)c(=O)[nH]c1=O |  | inactive
22 | O=NO |  | inactive
23 | Oc1ccccc1O |  | inactive
24 | Cc1cc(SC2=C(O)C[C@@](CCc3ccc(N)cc3)(C(C)C)OC2=O)c(C(C)(C)C)cc1CO |  | inactive
25 | CCN(CC)CCOc1ccc(C(=C(Cl)c2ccccc2)c2ccccc2)cc1 | 11.1 µM (active) | 
26 | CC(C)COC(=O)CCCCC(=O)OCC(C)C |  | inactive
27 | O=C(O)CN(CC(=O)O)CC(=O)O |  | inactive
28 | CS(=O)(=O)c1ccc([C@@H](C[C@H]2CCC(=O)C2)C(=O)Nc2cnccn2)cc1Cl |  | inactive
29 | CCCCCCC(C=O)=Cc1ccccc1 |  | inactive

Read-out: Interleukin-8 (IL8), CXCL8 (gene 3576)
Experiment: BSK_CASM3C_IL8: BioMAP Diversity Plus: CASM3C Assay for Interleukin-8 (IL8) Biomarker Activity (AID 2283042);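 also: IL-8 protein level quantified by ELISA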
Details: primary human coronary artery smooth muscle cells; actives raise or lower the signal

Row | Compound | outcome | AC50
30 | O=C(N[C@@H](c1ccccc1)[C@@H]1CCCCN1)c1cccc(C(F)(F)F)c1Cl | inactive | 
31 | COc1ccc(OC(F)(F)F)cc1CN[C@H]1CCCN[C@H]1c1ccccc1 | inactive | 
32 | CCCCCCCCCCCCCCCCO | inactive | 
33 | CC1=C(C)S(=O)(=O)CCS1(=O)=O | inactive | 
34 | O=C(O)c1cccnc1 | inactive | 
35 | CC(=O)OCC(COC(C)=O)OC(C)=O | inactive | 
36 | CC(=O)O | inactive | 
37 | Oc1ccc(O)cc1 | inactive | 
38 | O=C1CCCCC1 | inactive | 
39 | C/C=C/C=C/C(=O)O | inactive | 
40 | CCCCC(CC)COP(=O)(OCC(CC)CCCC)OCC(CC)CCCC (configuration not stated) | inactive | 
41 | CC(=O)S[C@H](C(=O)N[C@H]1Cc2ccccc2[C@H]2CCC[C@@H](C(=O)O)N2C1=O)C(C)C | inactive | 
42 | CN(C)C(=O)NC1(c2ccccc2)CCN(CCC[C@]2(c3ccc(Cl)c(Cl)c3)CCCN(C(=O)c3ccccc3)C2)CC1 | inactive | 
43 | CCCCCCCCCC[N+](C)(C)[O-] | inactive | 
44 | CC(C)c1cccc(C(C)C)c1NC(=O)NS(=O)(=O)c1cc(C(C)(C)O)co1 | inactive | 
45 | OCC(O)CO | inactive | 
46 | Nc1nc(Cl)nc2c1ncn2[C@H]1C[C@H](O)[C@@H](CO)O1 | inactive | 
47 | CCCCCCCC(=O)OC | inactive | 
48 | N[C@@H](Cc1c[nH]c2ccccc12)C(=O)O | inactive | 
49 | CCCC(=O)O | inactive | 
50 | Cc1cn([C@H]2C=C[C@@H](CO)O2)c(=O)[nH]c1=O | inactive | 
51 | O=NO | inactive | 
52 | Oc1ccccc1O | inactive | 
53 | Cc1cc(SC2=C(O)C[C@@](CCc3ccc(N)cc3)(C(C)C)OC2=O)c(C(C)(C)C)cc1CO | inactive | 
54 | CCN(CC)CCOc1ccc(C(=C(Cl)c2ccccc2)c2ccccc2)cc1 |  | 32 µM (active)
55 | CC(C)COC(=O)CCCCC(=O)OCC(C)C | inactive | 
56 | O=C(O)CN(CC(=O)O)CC(=O)O | inactive | 
57 | CS(=O)(=O)c1ccc([C@@H](C[C@H]2CCC(=O)C2)C(=O)Nc2cnccn2)cc1Cl | inactive | 
58 | CCCCCCC(C=O)=Cc1ccccc1 | inactive | 

Read-out: Human Leukocyte Antigen - DR isotype (HLADR), HLA-DRA (gene 3122)
Experiment: BSK_CASM3C_HLADR: BioMAP Diversity Plus: CASM3C Assay for Human Leukocyte Antigen - DR isotype (HLADR) Biomarker Activity (AID 2283043);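 also: cell-surface HLA-DR protein level quantified by ELISA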
Details: primary human coronary artery smooth muscle cells; actives raise or lower the signal

Row | Compound | outcome | AC50
59 | O=C(N[C@@H](c1ccccc1)[C@@H]1CCCCN1)c1cccc(C(F)(F)F)c1Cl | inactive | 
60 | COc1ccc(OC(F)(F)F)cc1CN[C@H]1CCCN[C@H]1c1ccccc1 |  | 14.7 µM (active)
61 | CCCCCCCCCCCCCCCCO | inactive | 
62 | CC1=C(C)S(=O)(=O)CCS1(=O)=O | inactive | 
63 | O=C(O)c1cccnc1 | inactive | 
64 | CC(=O)OCC(COC(C)=O)OC(C)=O | inactive | 
65 | CC(=O)O | inactive | 
66 | Oc1ccc(O)cc1 |  | 9.58 µM (active)
67 | O=C1CCCCC1 | inactive | 
68 | C/C=C/C=C/C(=O)O | inactive | 
69 | CCCCC(CC)COP(=O)(OCC(CC)CCCC)OCC(CC)CCCC (configuration not stated) | inactive | 
70 | CC(=O)S[C@H](C(=O)N[C@H]1Cc2ccccc2[C@H]2CCC[C@@H](C(=O)O)N2C1=O)C(C)C |  | 3.97 µM (active)
71 | CN(C)C(=O)NC1(c2ccccc2)CCN(CCC[C@]2(c3ccc(Cl)c(Cl)c3)CCCN(C(=O)c3ccccc3)C2)CC1 | inactive | 
72 | CCCCCCCCCC[N+](C)(C)[O-] | inactive | 
73 | CC(C)c1cccc(C(C)C)c1NC(=O)NS(=O)(=O)c1cc(C(C)(C)O)co1 | inactive | 
74 | OCC(O)CO | inactive | 
75 | Nc1nc(Cl)nc2c1ncn2[C@H]1C[C@H](O)[C@@H](CO)O1 | inactive | 
76 | CCCCCCCC(=O)OC | inactive | 
77 | N[C@@H](Cc1c[nH]c2ccccc12)C(=O)O | inactive | 
78 | CCCC(=O)O | inactive | 
79 | Cc1cn([C@H]2C=C[C@@H](CO)O2)c(=O)[nH]c1=O | inactive | 
80 | O=NO | inactive | 
81 | Oc1ccccc1O |  | 10.4 µM (active)
82 | Cc1cc(SC2=C(O)C[C@@](CCc3ccc(N)cc3)(C(C)C)OC2=O)c(C(C)(C)C)cc1CO | inactive | 
83 | CCN(CC)CCOc1ccc(C(=C(Cl)c2ccccc2)c2ccccc2)cc1 |  | 23.9 µM (active)
84 | CC(C)COC(=O)CCCCC(=O)OCC(C)C | inactive | 
85 | O=C(O)CN(CC(=O)O)CC(=O)O | inactive | 
86 | CS(=O)(=O)c1ccc([C@@H](C[C@H]2CCC(=O)C2)C(=O)Nc2cnccn2)cc1Cl | inactive | 
87 | CCCCCCC(C=O)=Cc1ccccc1 | inactive | 
